This is part of a sample that, as a whole, favours compounds with a hit. Of some 83,000 tested, about 20% had one in any assay.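 Values shown are percent growth following 48 h exposure of cells in 96-well plates to a single concentration of compound; below 10 was considered active.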 Activity calls are given as the source filed them.

In the assay the test system is HL-60(TB) leukemia. Briefly: NCI-60 one-dose screen, 48 h (100 = growth as untreated, 0 = no growth, -100 = all killed). Conditions: 10 µM unless noted.
As for `CN(C)c1ccc(/C=C/C(=O)c2ccc(NC(=O)CN3C(=O)NC(C)(c4ccccc4)C3=O)cc2)cc1` (stereo unspecified), the growth is 47.5% (inactive). Turning to `C/C(=C\CC/C=C(\C)CC/C=C(\C)CC[C@@H](O)C(C)(C)O)CC/C=C(\C)CC[C@@H](O)C(C)(C)O`, the growth was -49.3% (active). Then `Cc1ccc(S(=O)(=O)c2nc(S(=O)(=O)c3ccc(C)cc3)c(N3CCC(O)CC3)s2)cc1`, with 35.5% (inactive); and `COc1ccc(-c2nc3ccccc3n2CC(=O)N=Nc2c(O)[nH]c3ccc(Br)cc23)cc1`, with 45.2% (inactive); and `O=C(c1ccc(OCCN2CCOCC2)cc1)C1[C@H](c2ccc(Cl)cc2)[C@@H](c2ccccc2)NC12C(=O)Nc1ccc(Cl)cc12` (stereo partly specified), with -12.7% (active). In the case of `Cc1ccccc1[C@H]1C(C(=O)c2ccc(Cl)cc2)C2(N[C@@H]1c1ccccc1)C(=O)Nc1ccc(Br)cc12` (stereo partly specified), the growth was -1.57% (active).

These data come from PubChem BioAssay (NCI).
